From PubChem BioAssay AID504332 (National Center for Advancing Translational Sciences (NCATS), 2011)
Out of some 350,000 compounds screened, about 31,000 (8.9%) were called active. Inconclusive results (about 15%) are left out. The call rests on the fitted dose curve; in most records, active means well fitted inhibition curve with a large enough effect; inconclusive means small, poorly fitted or top-dose-only effect; inactive means no such curve, though single readings can be large or run the other way. Shown is part of a subset that was picked to be rich in actives. A call without a number means that no potency is given here.

Target: Histone-lysine N-methyltransferase EHMT2 (Homo sapiens) (UniProt Q96KQ7)
Test: qHTS Assay for Inhibitors of Histone Lysine Methyltransferase G9a; further: nearly all actives have a fitted effect of over 75% in size
Details: G9a H3K9 monomethylation, AlphaScreen, 2 h; series mostly up to 59 µM
Summary of the method: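 G9a (20 nM) was preincubated 15 min with compound, then reacted 2 h at room temperature with 500 nM biotin-H3K9 peptide and 20 µM SAM. Monomethyl-H3K9 detected by AlphaScreen using anti-H3K9me1 antibody.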
Potency means the concentration at half of the fitted maximal effect.

Sequence of Histone-lysine N-methyltransferase EHMT2 (Homo sapiens) (Q96KQ7 913-1193 limits assumed): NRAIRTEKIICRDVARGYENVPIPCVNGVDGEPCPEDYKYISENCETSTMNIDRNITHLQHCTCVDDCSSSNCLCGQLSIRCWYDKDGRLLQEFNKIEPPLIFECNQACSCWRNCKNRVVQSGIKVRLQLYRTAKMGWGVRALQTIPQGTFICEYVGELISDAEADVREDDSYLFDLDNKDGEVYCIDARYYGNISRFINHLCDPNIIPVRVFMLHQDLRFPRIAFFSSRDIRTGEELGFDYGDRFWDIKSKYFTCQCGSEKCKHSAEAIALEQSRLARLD

SMILES | Potency | activity, negative = inhibition
COc1cccc(OCCn2c(-c3ccc(Br)cc3)nc3ccccc3c2=O)c1 | inactive | 
Cn1nnnc1SCCCNCc1cccc(OCc2ccc(Cl)cc2)c1 | inactive | 
COc1ccccc1-c1cc2nc(C)c(CCC(=O)O)c(C)n2n1 | inactive | 
CCc1c(C)[nH]c(=S)c(C#N)c1C | 1.12 µM (active) | 
COc1ccc(CN2C(=O)C(C)S/C2=N/N=C/c2ccco2)cc1 (configuration not stated) | 50.1 µM (active) | 
Cc1nc2ccc(S(=O)(=O)N(CC(=O)Nc3ccc(F)cc3)Cc3ccccc3)cc2s1 | inactive | 
COc1cc(NC(=O)c2ccc(-c3csc(C)n3)cc2)c(OC)cc1Cl | inactive | 
CC(CCc1ccccc1)NC(=O)COC(=O)c1ccc(F)cc1 (configuration not stated) | inactive | 
CCS(=O)(=O)C1=NSC2=NC(=O)/C(=C\c3ccc(OS(=O)(=O)c4ccccc4)cc3)C(=N)N21 | 39.8 µM (active) | 
COc1ccc2oc(=O)c(-c3cn4c(n3)sc3cc(OC)ccc34)cc2c1 | inactive | 
CC(C)c1ccc(NC(=O)Cn2nnc(C(=O)NCCc3ccccc3)c2N)cc1 | inactive | 
CCCCn1c(=S)[nH]c2cc(S(=O)(=O)N3CCCCC3)ccc21 | 1.78 µM (active) | 
O=C(NCCc1ccccc1)c1ccc2c(c1)N(Cc1ccc(F)cc1)C(=O)c1ccccc1S2(=O)=O | inactive | 
COc1cc(OC)cc(-c2nc3nc(C)c(CCC(=O)Nc4ccc(C)cc4)c(C)n3n2)c1 | inactive | 
Cc1ccc(S(=O)(=O)N/N=C\c2cc3c(cc2[N+](=O)[O-])OCO3)cc1 | 5.62 µM (active) | 
COc1ccc(S(=O)(=O)c2c(Nc3cccc(Cl)c3)sc(C(=O)c3ccccc3)c2N)cc1 | inactive | 
O=C(N/N=C/c1ccoc1)c1ccc(Cl)cc1Cl | inactive | 
CC1(C)CC(=O)C=C(c2cccc3c2Oc2ccccc2S3)C1 |  | -4.23% [at 0.501 µM] (inactive)
COc1ccc(Cc2nc3ccc(C(=O)NCc4ccccc4Cl)cc3o2)cc1 | inactive | 

SMILES | Potency | activity, negative = inhibition
Cc1cc(C)cc(NS(=O)(=O)Cc2ccccc2)c1 | inactive | 
CC(C)(C)c1ccc(C(=O)NCCC(=O)NCc2ccco2)cc1 | 44.7 µM (active) | 
O=C(Nc1ccc2nc(SCCOc3ccccc3Cl)sc2c1)c1ccco1 | inactive | 
Cc1ccc2nc(SC(C)C(=O)NCc3ccco3)[nH]c2c1 (configuration not stated) | 39.8 µM (active) | 
O=S(=O)(c1ccccc1)N1CN(Cc2ccc(F)cc2)c2nc3ccccc3nc21 | inactive | 
CN(Cc1ccc(F)cc1)C(=O)COc1ccc2ccccc2c1 | inactive | 
COC(=O)C1CCN(C(=O)NC2CC(=O)N(c3ccc4c(c3)OCCO4)C2)CC1 (configuration not stated) |  | 21.6% [at 0.501 µM] (inactive)
CCN(CC)CC(=O)c1c[nH]c2ccc(OC)cc12 | inactive | 
O=S(=O)(c1ccc(Br)cc1)N1CCC(c2nc3ccccc3[nH]2)CC1 | 70.8 µM (active) | 
Cc1ccnc(NS(=O)(=O)c2ccc(NC(=O)c3oc4ccc(F)cc4c3C)cc2)n1 |  | 6.53% [at 0.501 µM] (inactive)
O=C(CSc1nnc(-c2ccco2)n1Cc1ccccc1)NC(=O)NCc1ccco1 | inactive | 
Cc1n[nH]c(=O)c2c(NC(=O)CSc3ccccc3F)oc(C)c12 | 31.6 µM (active) | 
Cc1ccc(C)c(OCC(=O)NNC(=O)C2CCC2)c1 |  | -2.65% [at 12.7 µM] (inactive)
COc1cccc(C(=O)Nc2ccc3nc4n(c(=O)c3c2)CCCCC4)c1 | inactive | 
CCOc1cc(C)c(S(=O)(=O)NCc2ccccn2)cc1C | inactive | 
COc1ccccc1CNS(=O)(=O)c1ccc(C)cc1 | inactive | 
Cc1csc2nc(COC(=O)c3cccc(N(C)C)c3)cc(=O)n12 |  | 3.53% [at 2.33 µM] (inactive)
Cc1cc(NC(=O)c2ccccc2C)no1 | inactive | 
COC(=O)C1=C(C)NC(=S)NC1c1ccc(OCC(=O)N2CC(C)OC(C)C2)c(OC)c1 (configuration not stated) |  | -3.57% [at 12.7 µM] (inactive)

SMILES | Potency | activity, negative = inhibition
CC(C)=CCCC(C)CN1CCC(n2nccc2NC(=O)c2ccccc2)CC1 (configuration not stated) | inactive | 
Cc1cc(C)c(OCCN2CC(C)OC(C)C2)c(Br)c1 (configuration not stated) | 8.91 µM (active) | 
CCOc1ccc(CCNC(=O)CN(c2ccc(C)cc2)S(=O)(=O)N(C)C)cc1OCC | inactive | 
C=CCn1c(=O)c(C(=O)NCc2ccc3c(c2)OCO3)c(O)c2ccccc21 |  | 71.8% [at 102 µM] (inactive)
Cc1nc2ccc(NC(=O)C3CCCCC3)cc2s1 |  | 8.28% [at 12.7 µM] (inactive)
O=C(Cn1c(=O)n(-c2ccc(F)cc2)c(=O)c2sc3ccccc3c21)NC1CCCC1 | inactive | 
COC(=O)[C@]1(C)N[C@H](c2ccc(-c3ccc(Cl)c(Cl)c3)cc2)[C@@H]2C(=O)N(C)C(=O)[C@@H]21 |  | 12.5% [at 2.33 µM] (inactive)
COc1ccc(OC)c(Nc2nc(-c3ccc(O)c(O)c3)cs2)c1 | 3.98 µM (active) | 
OCc1cnc(SCc2ccc(F)cc2)n1Cc1ccc(F)cc1 | inactive | 
CSc1cccc(NC(=O)CN2C(=O)CCc3cc(S(=O)(=O)N4CCCCC4)ccc32)c1 | inactive | 
O=S(=O)(N/N=C\c1cccn1-c1ccccc1)c1ccc2ccccc2c1 | 31.6 µM (active) | 
O=C(O)CCCN1C(=O)c2ccccc2Sc2ncccc21 | 50.1 µM (active) | 
FC(F)(F)Oc1ccc(NC(=S)NCc2ccccc2)cc1 | inactive | 
Cc1ccc2c(CN3CCN(S(=O)(=O)c4ccccc4C(F)(F)F)CC3)cc(=O)oc2c1 |  | -13.1% [at 12.7 µM] (inactive)
O=C(CN1CCN(S(=O)(=O)/C=C/c2ccccc2)CC1)NC(=O)NCc1ccco1 | 20 µM (active) | 
O=C(CN1C(=O)NC2(CCCC2)C1=O)OCCOc1ccc(F)cc1 |  | -1.07% [at 0.501 µM] (inactive)
CCOc1ccc(CN2CCN(Cc3ccc4cc(F)ccc4n3)CC2CCO)cc1 (configuration not stated) | inactive | 
CCc1ccc(NC(=O)COC(=O)c2cccs2)cc1 |  | -8.8% [at 102 µM] (inactive)
Cc1cc(C)cc(-c2nnc(SCC(=O)NC3CC3)o2)c1 |  | 18.2% [at 2.33 µM] (inactive)
